# Out of some 4,100 compounds screened, about 1,600 (39%) were called active. Inconclusive results (about 25%) are left out. Calls follow the shape of the dose curve; as a rule, active = well fitted inhibition curve with a large enough effect; inconclusive = small, poorly fitted or top-dose-only effect; inactive = no such curve, though single readings can be large or run the other way. The list shows a part of the results.
# Assay: qHTS Validation assay for Inhibitors of Plasmodium falciparum Dd2 growth in vitro; also: nearly all actives have a fitted effect of over 70% in size
# Settings: P. falciparum Dd2 in RBCs, SYBR Green growth, 72 h; series mostly up to 28.7 µM; activity change, negative = inhibition: at the top concentration
# Method in brief: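 P. falciparum Dd2-infected red blood cells (2.5% hematocrit, 0.3% parasitemia) grown 72 h at 37 °C under 5% O2 with compounds in a titration, 29 uM to 0.5 nM final. Growth read as SYBR Green-1 fluorescence after ~16 h lysis; artesunate 300 nM as positive control.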
# % is scaled to controls: 0 for no effect and ±100 for the full control effect; potency is read from the fitted curve at half-maximal effect.
Structure (SMILES),"activity change, negative = inhibition",Potency
O=C1NCCCCCCN(C(=O)C2CCC2)[C@H]2C[C@H](c3nc(-c4cccnc4)no3)C[C@@H]12,3.93% (inactive),
CCc1ccc2c(c1)cc(CN(C(=S)Nc1cccc(C)c1)C1CC1)c1nnnn12,,3.35 µM (active)
Cc1ccc(C2=CC(c3ccc(Cl)cc3)n3nc(-c4ccc(C)cc4)nc3N2)cc1 (centres undefined),,1.68 µM (active)
COc1cccc(NC(=O)Cn2cccc2-c2nc(-c3ccc(OC)c(F)c3)no2)c1,,6.68 µM (active)
CCN1CCN(Cc2c(O)ccc3c(=O)c(Oc4ccccc4C(C)C)c(C(F)(F)F)oc23)CC1,,0.596 µM (active)
C/C(=N\Nc1nc(-c2ccccc2O)nc2ccccc12)c1ccccc1,,0.75 µM (active)
COC(=O)c1ccc(Nc2ncnc3c2nc2n3CCCC2)cc1,-21.5% (inactive),
Cc1ccccc1-c1cc(C(=O)N2CCC3(CC2)CC(O)CCO3)[nH]n1 (centres undefined),14.5% (inactive),
CCCc1noc(-c2ccn3c(CNC(=O)C(C)Oc4ccccc4)nnc3c2)n1 (centres undefined),-11.4% (inactive),
Cc1cnc(CCNC(=O)Cn2c(=O)oc3ccccc32)n1C1CC1,-13.1% (inactive),
COc1cc(Cl)c(NC2=CC(=O)C(=O)c3ccccc32)c(OC)c1,,1.68 µM (active)
O=C(Nc1cccc(-c2nnc3n2CCCC3)c1)c1ccoc1,-11.3% (inactive),
Cc1noc(C)c1S(=O)(=O)N1CCCN(Cc2ccncc2)C(c2ccccc2)CC(=O)NCC1 (centres undefined),,7.5 µM (active)
N#Cc1ccc(CN2CC[C@@H]3C(=O)NCCCCCCN(Cc4ccncc4)[C@@H]3C2)cc1,,10.6 µM (active)
O=C(Nc1ccc2c(N3CCCC3)ncnc2c1)c1cccc(Br)c1,,0.668 µM (active)
C=C[C@]1(C)C[C@@H](OC(=O)CSC(C)(C)CNC(=O)[C@H](N)C(C)C)[C@]2(C)[C@H](C)CC[C@]3(CCC(=O)[C@H]32)[C@@H](C)[C@@H]1O,,8.41 µM (active)
CC(C(=O)N1CCCC1)N1CCN(S(=O)(=O)c2ccc(C(C)(C)C)cc2)CC1 (centres undefined),,3.35 µM (active)
Cc1noc([C@@H]2CN(C(=O)c3cccc(C(F)(F)F)c3)C[C@H]2C(N)=O)n1,17.3% (inactive),
CCOC(=O)c1nnn(-c2nonc2N)c1-c1ccc(Cl)cc1,,5.31 µM (active)
O=C(c1cccc2[nH]ccc12)N1CCCC(n2cc(-c3nc(C4CC4)no3)nn2)C1 (centres undefined),21.1% (inactive),
Cc1nn2c(c1-c1ccccc1Oc1ccccc1)N(Cc1ccccc1O)CCC2,,4.85 µM (active)
CN1CCN(c2ccc(-c3noc([C@@H]4CCCN4C4CCCCC4)n3)cn2)CC1,,19.3 µM (active)
COCCNC(=O)[C@@H]1C[C@@H](O)CN1C1CCN(C(=O)Cc2ccccc2)CC1,0.0678% (inactive),
CC(C)(C)n1nnnc1C(c1cccnc1)N(Cc1ccccc1)Cc1ccco1 (centres undefined),,5.31 µM (active)

Structure (SMILES),"activity change, negative = inhibition",Potency
CCOC(=O)c1cc(-c2ccc(OC)cc2)n(CCC(=O)Nc2cccc(C(C)=O)c2)c1C,,0.211 µM (active)
Cc1nn(-c2ccccc2)nc1-c1nnc(-c2ccc(C(F)(F)F)cc2)o1,24.1% (inactive),
COc1ccc(C(=O)N2CCC(Cc3nc(-c4cccnc4)n[nH]3)C2)cc1F (centres undefined),18.9% (inactive),
CCOc1cccc(C2c3[nH]c4ccccc4c3CCN2C(=O)CSCc2ccc(F)cc2)c1 (centres undefined),,15 µM (active)
COc1ccc(S(=O)(=O)N2CCCCCC2)cc1NC(=O)c1c2c(nc3ccccc13)CCN(Cc1ccccc1)C2,,4.73 µM (active)
CCn1c(N2CCC(C)CC2)nc2c1c(=O)n(C)c(=O)n2C,,5.96 µM (active)
Cc1cccc(CNCc2ccccc2OCC(O)CN2CCSCC2)c1 (centres undefined),,1.5 µM (active)
O=C(CCC1CCCN(Cc2cccn2-c2cccnc2)C1)Nc1ccccc1F (centres undefined),,6.68 µM (active)
O=C(Cn1ccc2cc(S(=O)(=O)N3CCCCCC3)ccc21)NCCc1ccc(Cl)cc1,-7.98% (inactive),
CN(C)c1cccc(Nc2cc3c(cn2)CN(Cc2ccccc2)CCN3)c1,,13.7 µM (active)
Nc1ccc(NC(=O)c2cccc(C(=O)Nc3ccc(N)cc3Cl)c2)c(Cl)c1,9% (inactive),
CCOC(=O)c1nnn(-c2nonc2N)c1-c1ccc(Br)cc1,,2.66 µM (active)
Cc1ccc2[nH]c(C(=O)Nc3ccc(F)cc3)cc2c1,33.2% (inactive),
CCOC(=O)c1nnn(-c2nonc2N)c1-c1ccc(C)cc1,,5.31 µM (active)
COc1ccc(C(=O)Nc2cccc(-c3nnc4n3CCCC4)c2)cc1F,-19% (inactive),
O=C(NCc1ccco1)c1cc(-c2ccncc2)nc2ccccc12,,5.96 µM (active)
Cc1nc(N2CCN(C)CC2)c2c3c(sc2n1)CCCC3,63.3% (inactive),
O=C(Nc1ccc2oc(-c3cccc(F)c3)nc2c1)c1ccc2ccccc2c1,39.4% (inactive),
c1ccc(-c2nc(-c3ccncc3)no2)c(OC2CCN(C3CCCC3)C2)c1 (centres undefined),,15 µM (active)
CCOC(=O)Cn1c(=O)oc2cc(S(=O)(=O)N3CCCC(C)C3)ccc21 (centres undefined),1.29% (inactive),
O=C(NCc1ccc(C(F)(F)F)cc1F)[C@H]1CCC[C@@H](O)C1,21.3% (inactive),
O=C(Nc1nnc(SCc2ccc(F)cc2)s1)c1ccccn1,,8.41 µM (active)
CCOC(=O)c1nc2cc3n(c(CC(C)C)c-2c1C)CC(C)=C3C,,7.5 µM (active)
COc1ccc(NC(=O)c2cc3c(N4CCSCC4)nc(C)cn3n2)cc1OC,-5.63% (inactive),

Structure (SMILES),"activity change, negative = inhibition",Potency
COc1cc2c(C(=O)N3CCN(c4cc(Cl)ccc4C)CC3)cn(CC(C)C)c(=O)c2cc1OC,,15 µM (active)
CCc1nc(NC(=O)C2c3ccccc3C(=O)N(CCOC)C23CCCC3)sc1C (centres undefined),,5.96 µM (active)
CN(C)C(=O)C1CN(C(=O)Nc2cccc(Br)c2)CC12CCOCC2 (centres undefined),8.32% (inactive),
Cc1c(Cl)cccc1NC(=O)CCCn1nc(C)c2sc3ccccc3c2c1=O,12% (inactive),
Cc1cc(C)c(CNC(=O)c2cc(-c3cccnc3)cc3c2OCCN3C(C)C)c(=O)[nH]1,,19.3 µM (active)
CC(C)Oc1ccc(CCc2n[nH]c(=S)n2Cc2ccccc2)cc1,,5.31 µM (active)
NC(=O)CN1C(=O)CO[C@H]2CN(Cc3ccc4c(c3)OCO4)C[C@H]21,59.2% [at 43.1 µM] (inactive),
COc1ccc(C(=O)Nc2ccc(-c3nc4ncccc4o3)cc2)cc1,-23.5% (inactive),
CCCCC(=O)NC(c1ccccc1OC)c1ccc2cccnc2c1O (centres undefined),,5.31 µM (active)
CCCSc1ccc([C@H]2N[C@@](Cc3ccccc3)(C(=O)OC)[C@H]3C(=O)N(CC)C(=O)[C@@H]23)cc1,,5.31 µM (active)
COc1ccc(-c2noc([C@@H]3C[C@H](NS(=O)(=O)c4ccc(OC)cc4)CN3C)n2)cc1,-24.1% (inactive),
O=C(c1cccs1)N1CCC(n2cc(-c3nc(-c4ccccc4)no3)nn2)CC1,-8.44% (inactive),
CN1CC2(CCN(S(=O)(=O)c3ccc(C#N)cc3)CC2)CC1C(=O)N1CCOCC1 (centres undefined),1.39% (inactive),
Cc1ccc(S(=O)(=O)N[C@@H]2CN(C)C[C@H]2CN(C)C)cc1F,,15 µM (active)
O=C(NC[C@H]1O[C@H](Cc2cc(CN3CCNCC3)on2)CC[C@@H]1O)c1ccccc1F,88% (inactive),
CCn1cc(CN2CCCC23CCN(c2cc(C)nc4ccccc24)CC3)c(C)n1,,4.22 µM (active)
CCN1CCN(Cc2ccc(NC(=O)c3ccc(C)c(NC(=O)C4=NN(c5ccccc5)C(=O)C4)c3)cc2C(F)(F)F)CC1,,8.41 µM (active)
Cc1ccc(S(=O)(=O)N2CC3CCCC2C3)cc1 (centres undefined),-6.85% (inactive),
CCOC(=O)c1nnn(-c2nonc2N)c1-c1ccc(OC)cc1,,5.31 µM (active)
COc1cc(C(=O)OCC(=O)N2CCCCC2C)cc(NC(=O)c2cccs2)c1OC (centres undefined),,0.473 µM (active)
Cc1ccc(C)c(OCC(=O)Nc2cc(C(=O)O)cc(C(=O)O)c2)c1,-0.159% (inactive),
CCCS(=O)(=O)N1C[C@@H](COC)[C@H](c2nc(C)no2)C1,0% (inactive),
Cc1ccccc1-n1c(SCC(=O)Nc2ccc(Cl)cc2Cl)nc(O)cc1=O,-7.22% (inactive),
Cc1ccc(C)c2sc(N3CCN(C(=O)c4ccc([N+](=O)[O-])o4)CC3)nc12,,4.73 µM (active)

Structure (SMILES),"activity change, negative = inhibition",Potency
CCOc1ccccc1C1c2[nH]c3ccccc3c2C[C@H]2C(=O)N(C3CCN(Cc4ccccc4)CC3)CC(=O)N12 (some centres undefined),,2.37 µM (active)
O=C(C1CCCCC1)N1CCN(C2CCN(Cc3cccnc3)C2=O)CC1 (centres undefined),-19.1% (inactive),
Cc1ccc(CNCc2cc3c(C(C)(C)C)nn(-c4ccccc4)c3[nH]c2=O)cc1,,0.266 µM (active)
O=c1c2c([nH]c3ccccc13)CCCC2,,6.68 µM (active)
CCCCn1cc(S(=O)(=O)c2ccc(Cl)cc2)c(=O)c2cc(F)c(N3CCCCC3)cc21,,15 µM (active)
CC(C)C(=O)Nc1oc(-c2ccccc2)cc1C#N,,6.68 µM (active)
CCCOc1ccc(CCc2n[nH]c(=S)n2Cc2ccccc2)cc1,,5.31 µM (active)
Cc1cc2nn(-c3ccc(F)cc3)nc2cc1N,2.12% (inactive),
Cn1nccc1C(=O)N1CCC2(CC1)NCCc1c2[nH]c2ccccc12,5.72% (inactive),
COc1ccc(-c2ccc3c(n2)CN(Cc2csc(C)n2)C(=O)CO3)cc1F,-22.2% [at 43.1 µM] (inactive),
O=c1n(-c2ccc(Cl)cc2)nc2n1CCN(Cc1cccc3ccccc13)C2,33.4% (inactive),
C#Cc1ccc(C(=O)Nc2ccc(N3CCC(C)CC3)c(C(N)=O)c2)cc1,,6.68 µM (active)
CCOC(=O)C1=C(O)/C(=C/c2cc(C)n(-c3ccccc3)c2C)N=C1C,-4.25% (inactive),
Cc1cnc(CC2CCCN(S(=O)(=O)c3ccccc3)C2)n1CC1CC1 (centres undefined),,6.68 µM (active)
Cc1ccc(C)c(NC(=O)CN(C)C(=O)c2cc3ccccc3o2)c1,,13.3 µM (active)
CCNC(=S)N/N=C/c1sc(N2CCCCC2)nc1-c1cccs1,,0.668 µM (active)
CCOc1ccc(OCC)c(NC(=O)c2nnn(CC(=O)Nc3cc(Cl)ccc3OC)c2N)c1,35% (inactive),
CCCC(O)(c1ccc(Cl)cc1)C(CN1CCOCC1)c1ccc(Cl)cc1 (centres undefined),,4.73 µM (active)
COc1cc(Br)c(C2CC(=O)Nc3cc4c(cc32)OCCO4)cc1OC (centres undefined),,2.37 µM (active)
CN1CCCN(C(=O)C2CCCO2)c2ccccc21 (centres undefined),-0.486% (inactive),
Cc1cc(N2CCC(C)CC2)nc(-n2nc(C)cc2C)n1,,2.99 µM (active)
Cc1ccc(NC(=O)CCS(=O)(=O)c2ccc(Br)cc2)c(C)c1,40% (inactive),

# Reference: PubChem BioAssay AID1347416 (National Center for Advancing Translational Sciences (NCATS), 2020)
